Compound activity as filed in PubChem BioAssay.
In the library only some 21% were active in any assay of this set; here they are far more common.
TDP1 cell CPT – qHTS for Inhibitors of human tyrosyl-DNA phosphodiesterase 1 (TDP1): qHTS in cells in presence of CPT. Potency, µM (top dose mostly 46.2 µM), without a hit: at the highest dose activity change, negative = growth inhibition, most hits filed as inhibitors. actives 12% (n = 420,000). chicken DT40 Tdp1-/-;hTDP1 cells + 20 nM CPT, ATP luminescence, 48 h; also: potency is read from the fitted curve at half-maximal effect; % is scaled to controls: 0 for no effect and ±100 for the full control effect; nearly all actives have a fitted effect of over 55% in size
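Cell growth measured by CellTiter-Glo luminescence after a minimum 48 h, 37 C compound exposure with 20 nM CPT in Tdp1-knockout DT40 cells stably expressing hTDP1, seeded 400/well; qHTS titration format.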
TDP1 cell noCPT – qHTS for Inhibitors of human tyrosyl-DNA phosphodiesterase 1 (TDP1): qHTS in cells in absence of CPT. Potency, µM (highest dose often 46.2 µM), for the others: at the highest dose activity change, negative = growth inhibition, most hits filed as inhibitors. DT40 Tdp1-/- hTDP1 cells, no CPT, ATP luminescence, 48 h. actives 15% (n = 420,000); also: potency is read from the fitted curve at half-maximal effect; % is scaled to controls: 0 for no effect and ±100 for the full control effect; nearly all actives have a fitted effect of over 55% in size
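DT40 Tdp1-/-;hTDP1 cells, no CPT (DMSO vehicle only), 400 cells/well; compounds pin-transferred; ≥48 hr, 37 °C; CellTiter-Glo 30 min RT dark, luminescence read.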
DRD3 antagonist – qHTS of D3 Dopamine Receptor Antagonist: qHTS; max response, negative = inhibition, %; AID 652054, 2013; actives 2.5% (n = 360,000); D3R cells, DiscoveRx beta-arrestin luminescence, antagonist mode; stronger effect = lower value; in the data active = max response below about -50%; inconclusive = no clear call, values can overlap the other calls; also: % is scaled to controls: 0 for no effect and ±100 for the full control effect
Target sequence (P35462 whole entry, looked up): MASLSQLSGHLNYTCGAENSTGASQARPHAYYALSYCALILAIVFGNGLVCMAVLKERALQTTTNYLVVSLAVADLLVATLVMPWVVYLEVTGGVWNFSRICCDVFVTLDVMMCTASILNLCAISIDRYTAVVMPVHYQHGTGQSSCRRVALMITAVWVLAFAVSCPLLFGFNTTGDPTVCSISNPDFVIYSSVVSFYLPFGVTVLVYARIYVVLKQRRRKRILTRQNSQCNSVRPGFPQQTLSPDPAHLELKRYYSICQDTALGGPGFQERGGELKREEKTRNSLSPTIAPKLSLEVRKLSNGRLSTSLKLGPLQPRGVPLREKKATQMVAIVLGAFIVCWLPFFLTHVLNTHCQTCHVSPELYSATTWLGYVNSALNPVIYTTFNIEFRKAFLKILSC
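Cells expressing the human receptor were seeded at 1500 cells/well, incubated overnight at 37 degrees C in 5% CO2, then exposed to library compounds with dopamine controls for 90 minutes at 37 degrees C before luminescent detection.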
D3 ag – qHTS of D3 Dopamine Receptor Agonist: qHTS | D(3) dopamine receptor (Homo sapiens), P35462 | D3R DiscoveRx beta-arrestin cells, luminescence, 90 min | actives 0.58% (n = 410,000) | max activation, %; in the data active = max activation above about 30%; also: 0% is about no effect
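Agonist-mode cell screen: cells plated at 1500/well and incubated overnight at 37 °C, then exposed to library compounds for 90 min at 37 °C. Detection reagent was added for 30–60 min at room temperature, and luminescence was read.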
ClpP mod – qHTS Assay for Activators of ClpP | ATP-dependent Clp protease proteolytic subunit (Bacillus subtilis (strain 168)), P80244 | purified B. subtilis ClpP, FRET peptide cleavage, 20 min | Potency, µM (doses to about 57.5 µM), without a hit: at the highest dose activity change, negative = active | actives 1.9% (n = 340,000); active = well fitted falling curve with a large enough effect; inconclusive = small, poorly fitted or top-dose-only effect; inactive = no such curve, though single readings can be large or run the other way; also: potency is read from the fitted curve at half-maximal effect; the source files actives as falling curves though it sought activators and does not explain the sign; nearly all actives have a fitted effect of over 65% in size
Target sequence (P80244 whole entry, looked up): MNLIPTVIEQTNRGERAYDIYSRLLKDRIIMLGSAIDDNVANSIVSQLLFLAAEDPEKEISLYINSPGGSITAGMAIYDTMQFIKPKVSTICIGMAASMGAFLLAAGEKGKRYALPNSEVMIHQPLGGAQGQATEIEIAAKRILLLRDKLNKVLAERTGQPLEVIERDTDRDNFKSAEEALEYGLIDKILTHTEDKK
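Purified B. subtilis ClpP, 10 microg/mL final in Tris/HCl pH8 with KCl, BSA, glycerol and Tween-20, cleaved an Abz/nitrotyrosine-quenched decapeptide. Fluorescence (ex 320, em 430) was read at 0 and 20 min at room temperature. Delta was normalized to 5.8 microM ADEP and DMSO/no-enzyme controls.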
IL1B secr inh – qHTS for Inhibitors of Inflammasome Signaling: IL-1-beta AlphaLISA Primary Screen. activity change, % at 57.5 µM. actives 4.7% (n = 360,000). THP-1 LPS/ATP IL-1B secretion, AlphaLISA, 16 h; stronger effect = lower value; in the data active = activity change below about -50%; inconclusive = mostly about -30% to -49%; also: % is scaled to controls: 0 for no effect and ±100 for the full control effect
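THP-1 cells pretreated 1 hr with compounds (up to 57.5 uM final), then stimulated with LPS (250 ng/mL final) plus ATP (1.25 mM final); secreted IL-1B measured by AlphaLISA after 16 hr, decreased signal indicating inhibition.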
* = called active by the depositor; i = inactive; ? = inconclusive; . = not tested or not shown. Unless noted, calls follow the shape of the dose curve; as a rule, active = well fitted inhibition curve with a large enough effect; inconclusive = small, poorly fitted or top-dose-only effect; inactive = flat fitted curve, though single readings scatter.

SMILES	TDP1 cell CPT	TDP1 cell noCPT	DRD3 antagonist	D3 ag	ClpP mod	IL1B secr inh
Cc1cc2oc(C(=O)NC3CCS(=O)(=O)C3)c(C)c2cc1C (stereo not drawn)	-16.8%	?	-11.2	-4.3	28.2µM*	-3.8
COc1cc(CCC(=O)Nc2ccc(C)c(S(=O)(=O)N(C)C)c2)cc(OC)c1OC	14.6µM*	20.6µM*	20.9	6.6	-4.2%	4.5
CCN1CCN(S(=O)(=O)c2ccc(F)c(C(=O)Nc3c(F)cc(F)cc3Br)c2)CC1	-15.5%	2.2%	3.8	3.5	0.1%	0.4
Cc1cc(Cl)c(OCCCNCc2ccccc2)c(Br)c1	?	18.4µM*	-61.7*	-11.2	-1.4%	?
O=C(NN1C(=O)C2C3CCC(O3)C2C1=O)c1ccco1 (stereo not drawn)	5.2%	8.5%	-25.3	-19.3	-3.5%	13.4
CC(C)CCSc1nc2c(c(=O)n(C)c(=O)n2C)n1Cc1ccccc1Cl	6.4%	-17.5%	.	5.8	-10.1%	.
COc1ccc(NC(=O)Cn2cc(C(=O)c3cccs3)c3ccccc32)cc1	?	?	.	4.2	-2.6%	.
CCCCC(=O)N=c1sc2c(OC)ccc(OC)c2n1C	?	?	21.4	-13.1	0.5%	-6.5
CC(C)(C(=O)N1CCC1(C)C(=O)Nc1ccccc1Br)c1ccccc1 (stereo not drawn)	?	?	6.0	0.4	-1.0%	0.0
CCN1CCN(CCC(=O)Nc2ccc(Br)cc2)CC1	-26.1%	-1.0%	-11.4	-14.2	.	10.2
CCc1cccc(C)c1NC(=O)c1cc(S(=O)(=O)N(C)Cc2ccccc2)ccc1F	29.1µM*	8.2µM*	.	-21.2	-3.6%	.
CCOC1=C2CN(S(=O)(=O)c3ccc(C)cc3)[C@H](c3cccc4ccccc34)C[C@H]2C(C#N)(C#N)C(C#N)(C#N)C1	4.11µM*	5.8µM*	-22.3	-1.1	-4.5%	-26.3
COc1ccc(C=C(C(C)=O)C(C)=O)cc1OC	?	?	-50.4*	1.7	-1.6%	-26.4
C/C=C(\C)C(=O)OC1[C@H](OC(C)=O)C2(CO)C(CC1(C)C)C1=CCC3C4(C)CCC(O[C@@H]5O[C@H](C(=O)O)[C@@H](O[C@@H]6O[C@H](CO)[C@@H](O)[C@H](O)[C@H]6O)[C@H](O)[C@H]5O[C@H]5O[C@H](CO)[C@@H](O)[C@H](O)[C@H]5O)[C@](C)(CO)C4CCC3(C)[C@]1(C)C[C@H]2O (stereo partly drawn)	11.6µM*	14.6µM*	-120.7*	-44.0	0.2%	-105.4*
O=C1CC(c2ccc(O)c(O)c2)Oc2c1ccc(O)c2O (stereo not drawn)	10.6%	-2.2%	14.7	11.0	-2.2%	-6.3
Nc1nnnn1/N=C/C(Br)=C/c1ccccc1	0.461µM*	0.581µM*	-99.9*	-13.5	-2.0%	-93.0*
CCOC(=O)CN=C/C(C(=O)Nc1nccs1)=C(/C)O	-4.2%	-22.2%	-6.9	8.5	.	4.1
COc1ccc(S(=O)(=O)N2CCC(C(=O)NC3CCCCC3C)CC2)cc1 (stereo not drawn)	-5.2%	?	2.2	3.9	.	-7.2
COC(=O)[C@@]12CCCN1[C@H](c1ccc(SC3CCCCC3)cc1)[C@H]1C(=O)N(C)C(=O)[C@H]12	?	16.4µM*	-4.2	1.3	-0.9%	23.9
C/C(=N/Nc1ccc(C(=O)c2c(C)cc3ccccn23)cc1[N+](=O)[O-])c1ccc(O)cc1	18.4µM*	?	-9.4	-3.3	.	-3.6
C#CCOc1ccc(/C=C2/C(=O)ON=C2C)cc1Cl	?	18.4µM*	1.0	-12.0	.	-13.6
CCOC(=O)c1ccc(NC(=O)CC2Sc3ccc(C(F)(F)F)cc3NC2=O)cc1 (stereo not drawn)	?	?	.	2.4	?	.
CCOc1ccc2c(c1)OC(c1ccc(OC)cc1)(C(F)(F)F)NC2=O (stereo not drawn)	3.26µM*	3.26µM*	-6.9	-5.1	4.1%	-28.7
CCc1ccccc1N1CSC2=C(C#N)C(c3cc(OC)c(OC)cc3OC)CC(=O)N2C1 (stereo not drawn)	?	?	-67.9*	-1.3	1.2%	-9.7
CCOc1ccc2oc(-c3ccccc3)c(C(=O)N3CCN(CCO)CC3)c2c1	-18.8%	?	8.8	22.1	14.1µM*	-10.2
SMILES	TDP1 cell CPT	TDP1 cell noCPT	DRD3 antagonist	D3 ag	ClpP mod	IL1B secr inh
Cc1cccc(CN2CCC(CNC(=O)CSc3cc(=O)n(C)c4cc(Cl)ccc34)CC2)c1	9.3%	-0.4%	-14.8	14.9	.	19.6
CC(C)c1ccc(NC(=O)C(Cc2ccccc2)NS(=O)(=O)c2ccc3c(c2)oc(=O)n3C)cc1 (stereo not drawn)	?	?	.	6.2	1.0%	.
COc1ccccc1CNC(=O)C1CCN(S(=O)(=O)N2CCCCC2)CC1	-2.3%	-13.8%	12.7	6.1	0.0%	0.0
Cc1ccc(CCNC(=O)CN2C(=O)COc3ccc(S(=O)(=O)N4CCCCC4)cc32)cc1	?	-25.0%	-11.5	-7.4	-1.3%	?
Fc1cccc(/C=N/Nc2cc(N3CCOCC3)ncn2)c1	-4.2%	-10.0%	16.9	4.7	-0.5%	-53.2*
COc1ccc(NC(=O)c2cc(-c3ccc(OC)c(OC)c3)on2)cc1OC	-7.3%	3.7%	16.9	-0.8	22.4µM*	-0.9
O=C(Nc1ccc(N2CCN(C(=O)c3cccs3)CC2)c(Cl)c1)c1ccco1	?	14.6µM*	40.1	2.8	-2.3%	?
CCc1ccc(CN2CCC(n3nccc3NC(=O)c3cccc(F)c3)CC2)cc1	?	?	13.9	-5.3	-1.0%	-25.0
O=C(O)c1c2c(nc3ccccc13)-c1ccccc1CC2	-4.1%	-8.5%	1.1	4.7	.	14.7
COc1ccc(NC(=O)C2Cc3c(-c4ccncc4)ccnc3O2)cc1OC (stereo not drawn)	?	?	21.7	5.8	0.3%	0.0
Cn1c(=O)c2c(SCC(=O)NCc3ccc(F)cc3)nc(-c3ccccc3Cl)nc2n(C)c1=O	?	?	.	-8.6	-1.0%	.
COC(=O)c1ccccc1NS(=O)(=O)c1cc2c3c(c1)CC(=O)N3CCC2	-26.6%	-25.3%	.	-11.2	-2.0%	.
